Assay outcomes from PubChem BioAssay.
RGS8-Gao reg – human RGS8-Galphao interaction regulation; actives 0.34% (n = 220,000); multiplexed bead flow cytometry, RGS8-Galphao binding; actives lie on both sides; response (percent of control binding), % at 10 µM; P09471; in the data active = response below about 60% or above about 140%; inactive = in between;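 also: Galphao activated as the GDP aluminium fluoride complex binding bead-coupled RGS8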
Avidin fluor – compound fluoresces at 488/530 nm on avidin beads; fluorescence (KMESF) at 10 µM; compound fluorescence 488/530 nm, flow cytometry; hits give high values; actives 0.38% (n = 220,000); in the data active = fluorescence above about 47
RGS7-Gao reg – regulators of human RGS7-Galphao interaction; P09471; Multiplexed bead flow cytometry, RGS7-Galphao binding; actives lie on both sides; actives 0.35% (n = 220,000); binding response (% of control), % at 10 µM; AID 1439; in the data active = binding response below about 49% or above about 150%;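 also: fluorescent Galphao held in activated GDP-AlF4 state binding bead-coupled RGS7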
RGS16-Gao – RGS16-Galphao interaction regulator (human); bead-based flow cytometry RGS16-Galphao binding, fluorescence; actives lie on both sides; actives 0.38% (n = 220,000); O15492+P09471; binding response (% of control), % at 10 µM;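 also: Galphao activated by GDP with aluminum fluoride before binding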
Target sequence (O15492 whole entry, looked up): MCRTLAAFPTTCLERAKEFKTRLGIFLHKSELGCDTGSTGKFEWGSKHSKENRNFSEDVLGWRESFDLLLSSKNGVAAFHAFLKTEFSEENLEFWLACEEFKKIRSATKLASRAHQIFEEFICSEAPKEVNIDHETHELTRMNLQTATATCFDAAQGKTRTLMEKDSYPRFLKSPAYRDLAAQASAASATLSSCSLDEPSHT
Target sequence (P09471 whole entry, looked up): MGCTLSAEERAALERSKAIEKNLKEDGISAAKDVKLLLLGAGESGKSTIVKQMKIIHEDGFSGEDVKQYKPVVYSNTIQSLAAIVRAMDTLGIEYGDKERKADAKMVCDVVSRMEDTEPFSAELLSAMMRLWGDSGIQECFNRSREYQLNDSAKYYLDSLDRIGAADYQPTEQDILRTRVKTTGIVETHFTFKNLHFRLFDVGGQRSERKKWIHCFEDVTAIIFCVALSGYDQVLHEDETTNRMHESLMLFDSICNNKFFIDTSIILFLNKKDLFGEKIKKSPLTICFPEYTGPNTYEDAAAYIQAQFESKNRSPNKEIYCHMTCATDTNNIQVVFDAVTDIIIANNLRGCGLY
RGS4-Gao reg – modulates binding of RGS4 to human Galphao. P09471. Multiplexed bead flow cytometry; actives lie on both sides. binding response (% of control), % at 10 µM. actives 0.33% (n = 220,000). AID 1415; in the data active = binding response below about 49% or above about 150%; inactive = in between;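 also: fluorescent Galphao activated with aluminum fluoride binding bead-coupled RGS4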
GSH fluor – compound fluoresces at 488/530 nm on GSH beads; GSH beads flow cytometry, compound fluorescence 488/530 nm; hits give high values; fluorescence (KMESF) at 10 µM; actives 0.25% (n = 190,000); AID 1776; in the data active = fluorescence above about 89;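 also: glutathione beads carrying GST-tagged Bcl family fusion proteins plus one bare bead set; values are compound well signal with DMSO vehicle wells as background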
RGS4-Gao HTS – regulators of human RGS4-Galphao interaction. shares compounds with RGS16-Gao. multiplexed bead flow cytometry, RGS–Galpha-o binding. RGS4–Galpha-o binding response, % at 10 µM. actives 99% (n = 1,600). AID 1504;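 also: fluorescently labeled Galpha-o bound to GDP with aluminium fluoride binding biotinylated RGS beads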
Avidin counter – counter-screen: compounds disrupting biotin binding to avidin beads; shares compounds with RGS16-Gao; streptavidin beads, fluorescein-biotin binding, flow cytometry; inhibition, % at 10 µM; 1,700 tested, under 10 active;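 active = inhibition above 50%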;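 also: median green fluorescence of gated singlet beads compared with DMSO control wells; 0% = DMSO wells and 100% = complete loss of bead fluorescence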
RGS8-Gao confirm – RGS8-Galphao interaction regulation, single point confirmation. bead-based flow cytometry RGS8-Galphao binding, fluorescence; actives lie on both sides. binding response (% of control), % at 10 µM. shares compounds with RGS16-Gao. actives 3% (n = 1,700); in the data active = binding response below about 72% or above about 130%; inactive = in between;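 also: Galphao activated as GDP AlF4 complex before binding bead RGS8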
RGS7-Gao single – RGS7-Galphao interaction regulation, single point confirmation. shares compounds with RGS16-Gao. response (percent of control binding), % at 10 µM. bead-based flow cytometry RGS7-Galphao binding; actives lie on both sides. actives 7.8% (n = 1,700); in the data active = response below about 75% or above about 130%; inactive = in between;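 also: fluorescent Galphao activated with GDP and aluminum fluoride binding bead-coupled RGS7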
RGS16-Gao conf – confirmation of regulators of human RGS16-Galphao interaction. shares compounds with RGS16-Gao. bead-based flow cytometry, RGS16-Galphao binding; actives lie on both sides. response (% of control binding), % at 10 µM. actives 4% (n = 1,700). AID 1838; in the data active = response below about 74% or above about 130%; inactive = in between;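 also: Galphao activated as the GDP aluminium fluoride complex binding bead-coupled RGS16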
RGS4-Gao confirm – confirmation of regulators of human RGS4-Galphao interaction | binding response (% of control), % at 10 µM | AID 1840 | actives 4% (n = 1,700) | RGS4-Galphao binding, multiplexed bead flow cytometry; actives lie on both sides | shares compounds with RGS16-Gao; in the data active = binding response below about 74% or above about 130%; inactive = in between
RGS19-Gao single – confirmation of regulators of human RGS19-Galphao interaction | response (percent of control binding), % at 10 µM | bead-based flow cytometry RGS19-Galphao binding; actives lie on both sides | actives 5% (n = 1,700) | shares compounds with RGS16-Gao; in the data active = response below about 50% or above about 160%; inactive = in between;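 also: 100% = no compound control and 0% = blank background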
Numbers without * were called inactive; [ ] = remark or other dose. Shown are actives, neighbours in structure and some others; about 1.2% of the full set was active somewhere. Unless noted, no rule for the calls is given here.

How did Cc1ccc(NC(=S)Nc2ccc(OC(F)F)c(Cl)c2)cc1F do in these assays?
RGS8-Gao reg: 100.2; Avidin fluor: 11; RGS7-Gao reg: inconclusive; RGS16-Gao: 101.5; RGS4-Gao reg: 99.7; GSH fluor: 18

How did CSCC[C@H](NC(=O)Nc1ccc(OC(F)(F)F)cc1)C(=O)O do in these assays?
RGS8-Gao reg: 55.0*; Avidin fluor: 5; RGS7-Gao reg: inconclusive; RGS16-Gao: 48.2; RGS4-Gao reg: 60.9; RGS4-Gao HTS: 60.9*; Avidin counter: -0.5; RGS8-Gao confirm: 102.0; RGS7-Gao single: 99.5; RGS16-Gao conf: 97.7; RGS4-Gao confirm: 101.7; RGS19-Gao single: 96.7

Results for Cc1ccc(-c2nnn(CC(=O)N3CCCCC3)n2)o1 ?
RGS8-Gao reg: 104; Avidin fluor: 28; RGS7-Gao reg: 104; RGS16-Gao: 107; RGS4-Gao reg: 104; GSH fluor: 9

Results for CC(C)CCN1CCC(N)=NC1=O ?
RGS8-Gao reg: 109.7; Avidin fluor: 26; RGS7-Gao reg: 216.7*[activator]; RGS16-Gao: 191.1*[activator]; RGS4-Gao reg: 233.7*[activator]; GSH fluor: 35; Avidin counter: -1.5; RGS8-Gao confirm: 114.9; RGS7-Gao single: 103.9; RGS16-Gao conf: 115.7; RGS4-Gao confirm: 106.7; RGS19-Gao single: 85.7

Results for COC(=O)CC(NC(=O)Nc1ccc(C)cc1)c1cccc([N+](=O)[O-])c1 (stereo not drawn) ?
RGS8-Gao reg: 26.3*; Avidin fluor: 1; RGS7-Gao reg: 4.0*; RGS16-Gao: 19.8*; RGS4-Gao reg: 28.0*; GSH fluor: 11; Avidin counter: 0.5; RGS8-Gao confirm: 103.5; RGS7-Gao single: 100.9; RGS16-Gao conf: 103.7; RGS4-Gao confirm: 99.8; RGS19-Gao single: 115.8

Results for CC(C)CNC(=O)CCCc1ccccc1 ?
RGS8-Gao reg: 100.0; Avidin fluor: 9; RGS7-Gao reg: 95.3; RGS16-Gao: 100.4; RGS4-Gao reg: 99.5; GSH fluor: 8

How did COc1ccc(/C=C/C(=O)c2cc3c(cc2N)OCO3)cc1 do in these assays?
RGS8-Gao reg: 97.2; Avidin fluor: 16; RGS7-Gao reg: 95.1; RGS16-Gao: 97.6; RGS4-Gao reg: 97.6; GSH fluor: 12

How did CCC(=O)Nc1cc(-c2nn(CC(=O)N3CCCCC3)c(=O)c3ccccc23)ccc1N1CCOCC1 do in these assays?
RGS8-Gao reg: 100.1; Avidin fluor: 143*; RGS7-Gao reg: 155.4*[activator]; RGS16-Gao: 108.5; RGS4-Gao reg: 117.0; GSH fluor: 34; RGS4-Gao HTS: 117.0*; Avidin counter: -1.6; RGS8-Gao confirm: 103.6; RGS7-Gao single: 99.6; RGS16-Gao conf: 102.9; RGS4-Gao confirm: 101.3; RGS19-Gao single: 111.6
